Screening results as filed in PubChem BioAssay.
PNC inhibitor – High Content Assay for Compounds that inhibit the Assembly of the Perinucleolar Compartment; PC3M PTB-GFP, PNC prevalence imaging, 16 h; hits give low values; activity change (PNC), negative = inhibition, % at 10 µM; 140,000 compounds, 3.1% hits; AID 2417, 2010;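 active = readout at or below -70, meaning at least 70% loss of cells showing the perinucleolar compartment, a nuclear body marking cancer cells; inconclusive = readout between -30 and a set limit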;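 also: plate controls were DMSO wells for no effect and camptothecin positive control wells for full effect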
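Compounds are pinned in duplicate onto adhered PC3M cells stably expressing GFP-tagged PTB and incubated 16 h at 37 C. Cells are then fixed, nuclei stained with Hoechst, and PNC-positive cells counted.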
TRb-SRC2 inh – qHTS for Inhibitors of the Interaction of Thyroid Hormone Receptor and Steroid Receptor Coregulator 2 | Potency, µM (doses to about 106 µM), inactives show top-dose activity change, negative = inhibition, most hits filed as inhibitors | AID 1469, 2008 | 280,000 compounds, 0.065% hits | Thyroid hormone receptor beta (Homo sapiens), P10828 | TRbeta-SRC2 peptide binding, fluorescence polarization; receptor liganded with 1 µM T3;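 also: potency is read from the fitted curve at half-maximal effect; plate controls were bound peptide for no effect and peptide without receptor for full effect; nearly all actives have a fitted effect of over 50% in size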
Target sequence (P10828 whole entry, looked up): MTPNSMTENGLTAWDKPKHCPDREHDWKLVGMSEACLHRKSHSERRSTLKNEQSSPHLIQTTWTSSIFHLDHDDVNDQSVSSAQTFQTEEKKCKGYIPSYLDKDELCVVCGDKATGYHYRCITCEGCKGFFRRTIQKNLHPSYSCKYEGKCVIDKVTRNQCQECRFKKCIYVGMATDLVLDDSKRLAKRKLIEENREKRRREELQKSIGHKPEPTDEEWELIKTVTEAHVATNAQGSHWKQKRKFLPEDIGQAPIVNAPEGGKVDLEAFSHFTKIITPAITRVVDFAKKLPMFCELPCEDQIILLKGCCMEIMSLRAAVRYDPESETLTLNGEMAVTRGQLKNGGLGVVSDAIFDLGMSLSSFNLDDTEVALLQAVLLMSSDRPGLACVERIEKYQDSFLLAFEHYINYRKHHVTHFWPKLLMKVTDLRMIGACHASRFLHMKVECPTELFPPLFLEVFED
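Each compound concentration gave % activity, normalized to unbound and bound Texas Red SRC2 controls, from polarization read after 5 hr ambient incubation with T3-loaded human TRb LBD.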
Tau ThT inhib – qHTS for Inhibitors of Tau Fibril Formation, Thioflavin T Binding | recombinant tau K18 P301L, heparin-induced fibrillization, ThT fluorescence | Potency, µM (series often up to 57.4 µM), for inactives: at the top dose activity, negative = inhibition, usual class: inhibitors | 270,000 compounds, 2.1% hits; also: potency is read from the fitted curve at half-maximal effect; nearly all actives have a fitted effect of over 55% in size
Target sequence (P10636 561-689 P618L limits assumed): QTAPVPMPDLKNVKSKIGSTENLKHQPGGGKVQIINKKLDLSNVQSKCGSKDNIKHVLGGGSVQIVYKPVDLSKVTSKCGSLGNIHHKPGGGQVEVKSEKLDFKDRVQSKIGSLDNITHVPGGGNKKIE
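K18 P301L tau (15 uM + 0.24 uM Alexa 594-tagged), heparin 20 uM, NaOAc pH 7, 6 h 37 C; ThT 30 uM, 1 h RT, ex 450/em 510 nm.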
Tau fluor cs – Counterscreen qHTS for Inhibitors of Tau Fibril Formation, Fluorescence Polarization. tau K18 P301L Alexa594 fluorescence, heparin fibrillization. Potency, µM (series often up to 57.7 µM), inactives show top-dose activity change, negative = decrease. 280,000 compounds, 0.93% hits; also: potency is read from the fitted curve at half-maximal effect; nearly all actives have a fitted effect of over 55% in size
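Human tau K18 P301L (15 uM unlabeled, 0.24 uM Alexa 594-labeled) in 100 mM sodium acetate pH 7 with 20 uM heparin, 6 hr at 37 C. ThT 30 uM added, 1 hr ambient; Alexa 594 FP and total fluorescence read at 555/632 nm.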
TR SRC2 fluor cs – Total Fluorescence Counterscreen for Inhibitors of the Interaction of Thyroid Hormone Receptor and Steroid Receptor Coregulator 2 | TRb/SRC2 Texas Red total fluorescence interference | Potency, µM (series often up to 106 µM), for the others: top-dose fluorescence change, negative = quenching | 280,000 compounds, 0.29% hits; active = well fitted curve in either direction with a large enough effect; inconclusive = small, poorly fitted or top-dose-only effect; also: potency is read from the fitted curve at half-maximal effect
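Flags fluorescent or light-absorbing compounds by total fluorescence, S + 2P, at 555 nm excitation and 632 nm emission. Mixture: 20 nM Texas Red SRC2 peptide, 0.6 uM human TRb LBD, 1 uM T3, 5% DMSO; compound exposure 5 h at ambient temperature.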
Tau FP inhib – qHTS for Inhibitors of Tau Fibril Formation, Fluorescence Polarization | Microtubule-associated protein tau (Homo sapiens), P10636 | K18 P301L tau heparin fibrillization, Alexa594 FP, 6 h | Potency, µM (series often up to 57.7 µM), for the others: at the highest dose activity, negative = inhibition, most hits filed as inhibitors | 280,000 compounds, 0.39% hits; also: potency is read from the fitted curve at half-maximal effect; nearly all actives have a fitted effect of over 55% in size
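Quantitative HTS format: compounds meet 15 uM recombinant K18 P301L tau and Alexa 594-tau tracer in 100 mM sodium acetate pH 7; 20 uM heparin triggers fibrillization at 37 C over 6 hr; FP gives the signal.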
An asterisk follows results filed as active; ? = inconclusive; . = no result given; [ ] = remark or other dose. Most compounds without a hit are left out; they make up all but 4.6% or so of the library. Unless noted, calls follow the shape of the dose curve; as a rule, active = well fitted curve in the direction sought with a large enough effect; inconclusive = small, poorly fitted or top-dose-only effect, or another doubt; inactive = no such curve, though single readings can be large; an effect the other way counts as inactive or inconclusive. Unless noted, % is scaled to controls: 0 for no effect and ±100 for the full control effect.

SMILES | PNC inhibitor | TRb-SRC2 inh | Tau ThT inhib | Tau fluor cs | TR SRC2 fluor cs | Tau FP inhib
COc1cc(C(=O)/C=C/Nc2ccc(NC(C)=O)cc2)cc(OC)c1OC | -95.2* | -3.8% | 8.6% | 7.0% | -0.1% | 7.5%
O=S(=O)(c1ccccc1)c1nnn2c1nc(NCc1ccccc1)c1sccc12 | . | -2.0% | 15.9% | 0.2% | 0.1% | ?
Cc1cccc(CNc2ncnc3ccc(-c4cccc(NS(C)(=O)=O)c4)cc23)c1 | . | -4.1% | ? | ? | 2.8% | 17.8µM*
O=C(Nc1nc2ccc(S(=O)(=O)N3CCCCC3)cc2s1)C1CCCO1 (stereo not given) | 15.2 | -5.5% | -4.0% | -9.7% | 0.4% | -4.6%
Cc1cccc(N=C2NC(=O)/C(=C3/C(=O)N(C)c4ccccc43)S2)c1C | 15.4 | -10.9% | 10µM* | ? | -1.2% | 2.5%
CCOc1cc(/C=N\NC(=O)c2ccc(NC(=O)C(C)(C)C)cc2)ccc1OC(=O)c1ccc(OC)cc1 | 50.1 | -3.1% | -11.9% | -6.2% | -5.0% | -11.0%
COc1ccc(-c2csc(Nc3ncccc3C)n2)cc1OC | ? | -0.5% | 10µM* | ? | -7.7% | 11.9%
CC[N+]1=C(C)C(C)(C)c2cc(C)ccc21 | . | ? | 3.55µM* | 0.708µM*[fluorescent] | 39.8µM*[fluorescent] | ?
O=C(CN1CCCCC1)Nc1cccc(Cl)c1 | . | 2.8% | -1.4% | 1.3% | -1.0% | 2.5%
O=C(Nc1cccc(-c2nc3ccccc3s2)c1)c1cccs1 | 8.4 | 5.3% | ? | ? | -2.8% | 22.4µM*
O=c1c2cccnc2nc2n1CCCCC2 | . | -1.8% | -7.1% | -5.6% | -4.3% | -1.2%
CCNC(=O)CC1C(=O)N(C)C(=S)N1NC(=O)c1ccc(Cl)cc1 (stereo not given) | -6.5 | 3.6% | -12.2% | -8.0% | 1.4% | -6.8%
O=C(N/N=C/c1cc([N+](=O)[O-])cc([N+](=O)[O-])c1O)/C(=C\c1cccs1)NC(=O)c1ccccc1 | -19.0 | 2.7% | 12.6µM* | -9.3% | -8.6% | 13.1%
CCOC(=O)c1[nH]c2ccccc2c1NC(=O)c1ccc(OCC)cc1 | . | -6.6% | -3.8% | -27.1% | -1.0% | -1.8%
COC(=O)c1ccc2c(c1)SC1=C(CCCC1=O)N2 | 23.1 | -24.1% | 12.6µM* | -6.0% | 17.5% | 5.1%
CCC(Oc1ccccc1-c1nnc(-c2ccccc2)o1)C(=O)Nc1ccc(C(C)=O)cc1 (stereo not given) | . | -1.8% | -0.7% | -14.8% | -0.2% | -7.2%
Cc1nc(CCNC(=O)Cc2ccc(Cl)cc2)cs1 | -89.9* | -4.8% | -11.5% | -8.0% | -1.8% | -0.2%
O=C(Cc1coc2ccc3ccccc3c12)Nc1nnc(C2CC2)s1 | -100.4* | -1.0% | -15.9% | -6.6% | -0.4% | -1.8%
CCC(=O)OCCNc1cc(SCCC(=O)OC)c2nonc2c1[N+](=O)[O-] | 24.7 | -1.5% | 7.94µM* | ? | ? | ?
O=C(COc1ccccc1C(=O)N/N=C\c1ccc(O)c(O)c1)N/N=C/c1ccc(O)c(O)c1 | -23.0 | 6.6% | 12.6µM* | ? | -21.4% | 9.8%
O=C(Cc1cccs1)Nc1nc2c(s1)CCCC2 | -113.2* | -15.1% | -12.2% | -12.5% | 0.4% | 6.4%
Cc1cc2nc(-c3ccc(SCC(=O)N4CCOCC4)nc3)[nH]c2cc1C | -89.2* | -1.2% | ? | -13.2% | -7.5% | 7.3%
Cn1ncc2c(NCc3cccc(Cl)c3)ncnc21 | . | -2.8% | 10.0% | 7.5% | 1.4% | -2.2%
CCOc1ccc(NS(=O)(=O)c2ccc3[nH]cc(C(=O)N(C)Cc4ccccc4)c(=O)c3c2)cc1 | . | -14.1% | -8.6% | -17.6% | ? | -2.0%
